Assay results taken from PubChem BioAssay AID1159580 (chemical genetic matrix, 2015).
Hit rate of the full screen: of about 5,500 compounds, about 2,000 (36%) were called active. Roughly 18% stayed inconclusive and do not appear here. Rule as the data show it: active = normalized growth mostly below about 0.91 (no sharp cut-off); inconclusive = no clear call, values can overlap the other calls; inactive = mostly above about 0.92. Some of the results follow.

Experiment: chemical genetic growth profiling, strain panel (AID 1159580);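 also: tested at 20 µM; growth read once vehicle control cultures reached saturation at 30 °C; 1 = growth at the plate median or of vehicle wells; lower values mean less growth of the strain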
Conditions: S. cerevisiae deletion strains, growth OD

Measured: normalized growth

CC(=O)NCCCCCC(=O)O
inactive: locus YAL013W, strain DEP1, hits give low values 1.01 | locus YAL021C, strain ccr4, hits give low values 1.01 | locus YAL026C, strain drs2, hits give low values 0.978 | locus YAL030W, strain snc1, hits give low values 0.99 | locus YBL061C, strain skt5, hits give low values 0.99 | locus YBR009C, strain hhf1, hits give low values 0.979 | locus YBR021W, strain FUR4, hits give low values 1.02 | locus YBR023C, strain chs3, hits give low values 0.984 | locus YBR171W, strain sec66, hits give low values 0.999 | locus YBR229C, strain ROT2, hits give low values 1.01 | locus YBR231C, strain swc5, hits give low values 0.998 | locus YBR279W, strain paf1, hits give low values 0.998 | locus YCL011C, strain gbp2, hits give low values 0.968 | locus YCL016C, strain dcc1, hits give low values 1 | locus YCL029C, strain bik1, hits give low values 0.988 | locus YCL061C, strain MRC1, hits give low values 1 | locus YCL069W, strain vba3, hits give low values 0.979 | locus YCR088W, strain abp1, hits give low values 0.99 | locus YDL005C, strain med2, hits give low values 0.984 | locus YDL035C, strain GPR1, hits give low values 1.02 | locus YDL040C, strain nat1, hits give low values 0.995 | locus YDL074C, strain BRE1, hits give low values 1.04 | locus YDL101C, strain DUN1, hits give low values 1.02 | locus YDL134C, strain PPH21, hits give low values 1 | locus YDL185W, strain tfp1, hits give low values 0.985 | locus YDL192W, strain arf1, hits give low values 0.988 | locus YDR001C, strain nth1, hits give low values 0.987 | locus YDR069C, strain doa4, hits give low values 0.993 | locus YDR101C, strain arx1, hits give low values 0.986 | locus YDR137W, strain rgp1, hits give low values 1.01 | locus YDR159W, strain sac3, hits give low values 0.976 | locus YDR162C, strain NBP2, hits give low values 1.01 | locus YDR195W, strain ref2 0.982 | locus YDR297W, strain sur2, hits give low values 0.993 | locus YDR318W, strain mcm21, hits give low values 0.992 | locus YDR334W, strain swr1, hits give low values 0.979 | locus YDR335W, strain msn5, hits give low values 1 | locus YDR388W, hits give low values 0.97 | locus YDR392W, strain spt3, hits give low values 0.891 | locus YDR502C, strain sam2, hits give low values 0.98 | locus YEL003W, strain gim4, hits give low values 0.969 | locus YEL037C, strain rad23, hits give low values 0.972 | locus YEL061C, strain CIN8 (second series), hits give low values 0.977 | locus YEL061C, strain CIN8, hits give low values 1.01 | locus YER015W, strain faa2, hits give low values 1 | locus YER016W, strain bim1, hits give low values 0.997 | locus YER110C, hits give low values 0.986 | locus YER111C, strain swi4, hits give low values 0.967 | locus YER155C, strain BEM2 (second series), hits give low values 1.01 | locus YER155C, strain BEM2, hits give low values 1.01 | locus YER167W, strain BCK2, hits give low values 1 | locus YFR010W, strain ubp6, hits give low values 0.983 | locus YGL078C, strain dbp3, hits give low values 0.974 | locus YGL086W, strain mad1, hits give low values 1 | locus YGL167C, strain pmr1, hits give low values 0.969 | locus YGL173C, strain kem1, hits give low values 0.99 | locus YGL227W, strain vid30, hits give low values 0.97 | locus YGL240W, strain doc1, hits give low values 0.993 | locus YGL248W, strain PDE1, hits give low values 1.03 | locus YGL253W, strain hxk2, hits give low values 0.991 | locus YGR135W, strain pre9, hits give low values 0.979 | locus YGR229C, strain SMI1, hits give low values 1.01 | locus YGR252W, strain gcn5, hits give low values 0.954 | locus YHR013C, strain ard1, hits give low values 0.946 | locus YHR027C, strain rpn1, hits give low values 1.01 | locus YHR030C, strain SLT2, hits give low values 1.01 | locus YHR079C, strain IRE1 (second series), hits give low values 0.992 | locus YHR094C, strain hxt1, hits give low values 0.984 | locus YHR129C, strain ARP1, hits give low values 1.01 | locus YHR142W, strain chs7, hits give low values 1.02 | locus YHR200W, strain rpn10, hits give low values 0.994 | locus YIL066C, strain RNR3, hits give low values 1.03 | locus YIL073C, strain SPO22, hits give low values 0.979 | locus YIL125W, strain kgd1, hits give low values 0.981 | locus YIR030C, strain dcg1, hits give low values 0.998 | locus YJL092W, strain hpr5, hits give low values 0.99 | locus YJL095W, strain BCK1 (second series), hits give low values 1.01 | locus YJL095W, strain BCK1, hits give low values 1.03 | locus YJL115W, strain asf1, hits give low values 0.98 | locus YJL129C, strain trk1, hits give low values 1 | locus YJL134W, strain LCB3, hits give low values 1.01 | locus YJL154C, strain vps35, hits give low values 0.978 | locus YJL164C, strain tpk1, hits give low values 1.02 | locus YJL166W, strain qcr8, hits give low values 1.01 | locus YJL168C, strain set2, hits give low values 0.986 | locus YJL187C, strain SWE1 (second series), hits give low values 1.03
